Data as given in the antibiotic and cytotoxicity screens of Wong et al. (2023).
About 3,300 (8.5%) of roughly 39,000 compounds were called active. The full list was thinned out, with actives kept by preference.

These compounds were tested on HepG2 (assay: cytotoxicity call (relative viability < 0.9)). Conditions: 10 µM.

| SMILES | cytotoxicity call |
| --- | --- |
| C[C@@H]1CCCCO[C@H](CN(C)C(=O)Nc2cccc3ccccc23)[C@@H](C)CN([C@H](C)CO)C(=O)c2cc(NC(=O)CCC(F)(F)F)ccc2O1 | inactive |
| C[C@@H]1CCCCO[C@H](CN(C)C(=O)Nc2ccc(C(F)(F)F)cc2)[C@H](C)CN([C@@H](C)CO)C(=O)c2cc(NS(=O)(=O)c3ccc(Cl)cc3)ccc2O1 | inactive |
| C[C@@H]1CN([C@H](C)CO)C(=O)CCCn2cc(nn2)CO[C@@H]1CN(C)C(=O)c1ccc(N2CCN(C)CC2)cc1 | inactive |
| C[C@H](CO)N1C[C@H](C)[C@@H](CN(C)S(=O)(=O)c2cn(C)cn2)Oc2c(NS(=O)(=O)c3ccc(Cl)cc3)cccc2C1=O | inactive |
| C[C@H]1CN([C@@H](C)CO)C(=O)c2cc(C#CCc3ccccc3)cnc2O[C@H]1CN(C)CC1CCOCC1 | inactive |
| CCCCc1oc2ccccc2c1C(=O)c1cc(I)c(OCCN(CC)CC)c(I)c1.Cl | active |
| CC(C)NC(=O)NCC[C@H]1CC[C@H](NC(=O)CN(C)C)[C@H](CO)O1 | inactive |
| C[C@@H]1CN([C@@H](C)CO)C(=O)Cc2cc(NC(=O)CCN3CCOCC3)ccc2O[C@H]1CN(C)C(=O)Nc1ccccc1 | inactive |
| C/C=C/c1cnc2c(c1)C(=O)N([C@@H](C)CO)C[C@H](C)[C@@H](CN(C)S(=O)(=O)c1ccc(OC)cc1)O2 | inactive |
| CC[C@H](C)[C@H](N)C1=N[C@H](C(=O)N[C@@H](CC(C)C)C(=O)N[C@H](CCC(=O)O)C(=O)N[C@H](C(=O)N[C@H]2CCCCNC(=O)[C@H](CC(N)=O)NC(=O)[C@@H](CC(=O)O)NC(=O)[C@H](Cc3cnc[nH]3)NC(=O)[C@@H](Cc3ccccc3)NC(=O)[C@H]([C@@H](C)CC)NC(=O)[C@@H](CCCN)NC2=O)[C@@H](C)CC)CS1 | inactive |
| CCC(=O)n1ccc(C(=O)N2CCOCC2)n1 | inactive |
| CN1CCN(CCO)CC1 | inactive |
| C=CCOC(=O)[C@@H]1[C@@H]2C=C[C@]3(O2)[C@H](C(=O)N(CC=C)Cc2ccccc2)N(c2cccc(Cl)c2CO)C(=O)[C@@H]13 | inactive |
| CC(CN(C)C)CN1c2ccccc2Sc2ccccc21.O=C(O)C(O)C(O)C(=O)O (configuration not stated) | active |
| CC(C)NC(=O)Nc1ccc2c(c1)CC(=O)N([C@@H](C)CO)C[C@H](C)[C@H](CN(C)Cc1ccc(C(=O)O)cc1)O2 | inactive |
| COc1ccc(S(=O)(=O)Nc2ccc3c(c2)C(=O)N([C@@H](C)CO)C[C@@H](C)[C@@H](CN(C)C(=O)Nc2ccc(C(F)(F)F)cc2)OCCCC[C@@H](C)O3)cc1 | active |
| C[C@H]1CN([C@@H](C)CO)C(=O)Cc2cc(NC(=O)Nc3ccc(C(F)(F)F)cc3)ccc2O[C@@H]1CN(C)Cc1ccc(Oc2ccccc2)cc1 | inactive |
| CCc1oc(CC[C@@H](CO)NC(=O)NCCn2cc(C3(O)CCCCC3)nn2)c(C(=O)OC)c1C(=O)OC | inactive |
| Cc1noc(C)c1NC(=O)Nc1ccc2c(c1)C(=O)N([C@H](C)CO)C[C@H](C)[C@@H](CN(C)C(=O)Nc1ccc(C(F)(F)F)cc1)O2 | inactive |

| SMILES | cytotoxicity call |
| --- | --- |
| C[C@@H]1CN([C@@H](C)CO)C(=O)c2cc(NC(=O)Cc3ccccc3)ccc2O[C@@H](C)CCCCO[C@@H]1CN(C)S(=O)(=O)c1ccc(Cl)cc1 | inactive |
| C[C@H]1CCCCO[C@@H](CN(C)Cc2ccncc2)[C@@H](C)CN([C@@H](C)CO)C(=O)c2cc(NC(=O)Nc3ccc(F)cc3)ccc2O1 | inactive |
| COc1ccc(S(=O)(=O)N(C)C[C@H]2Oc3cc(-c4ccccc4OC)ccc3S(=O)(=O)N([C@H](C)CO)C[C@@H]2C)cc1 | inactive |
| O=C1CN(c2ccccc2)C(=O)N1 | inactive |
| CC(=O)O[C@@H]1[C@@H](O)C[C@@]2(C)[C@@H](CC[C@@H](C)[C@@]23Cc2c(O)cc4c(c2O3)CN([C@@H](CCC(=O)O)C(=O)O)C4=O)C1(C)C | inactive |
| Nc1ncnc2c1ncn2[C@@H]1O[C@H](CO)C[C@H]1O | inactive |
| C[C@@H]1CCCCO[C@H](CN(C)CC2CCCCC2)[C@@H](C)CN([C@H](C)CO)C(=O)c2cc(NS(=O)(=O)c3cccs3)ccc2O1 | inactive |
| COCC(=O)Nc1ccc2c(c1)C(=O)N(C)[C@@H]1CC[C@@H](CC(=O)N3CCc4ccccc4C3)O[C@@H]1CO2 | inactive |
| OCCNC(=S)Nc1ccccc1 | inactive |
| CC1(C)SC2C(NC(=O)C(N)c3ccccc3)C(=O)N2C1C(=O)[O-].[Na+] (configuration not stated) | inactive |
| C[C@H](CO)N1C[C@H](C)[C@H](CN(C)S(=O)(=O)c2cn(C)cn2)Oc2ccc(NS(=O)(=O)c3ccccc3)cc2C1=O | inactive |
| C[C@@H]1CCCCO[C@@H](CN(C)C(=O)c2ccncc2)[C@@H](C)CN([C@H](C)CO)C(=O)c2cc(NC(=O)NC3CCCCC3)ccc2O1 | inactive |
| c1ccc(-c2nc(C34CC5CC(CC(C5)C3)C4)cs2)cc1 | inactive |
| C[C@H](CO)N1C[C@H](C)[C@@H](CN(C)C(=O)Nc2ccc(F)cc2)Oc2ccc(NS(C)(=O)=O)cc2CC1=O | inactive |
| Cc1noc(C)c1NC(=O)N(C)C[C@@H]1Oc2c(NC(=O)C3CCOCC3)cccc2C(=O)N([C@H](C)CO)C[C@@H]1C | inactive |
| C[C@H](CO)N1C[C@H](C)[C@H](CN(C)S(=O)(=O)c2ccc(Cl)cc2)Oc2ccc(N(C)C)cc2CC1=O | active |
| O=C(Nc1ccc(Cl)cc1)Nc1ccc(Cl)c(Cl)c1 | active |
| COc1ccc(S(=O)(=O)Nc2ccc3c(c2)C(=O)N([C@@H](C)CO)C[C@H](C)[C@@H](CN(C)C(=O)Nc2ccc(F)cc2)OCCCC[C@H](C)O3)cc1 | active |
| Nc1ncccc1F | inactive |

| SMILES | cytotoxicity call |
| --- | --- |
| C[C@H]1CCCCO[C@H](CN(C)S(=O)(=O)c2cccs2)[C@@H](C)CN([C@@H](C)CO)C(=O)c2cc(NS(=O)(=O)c3cn(C)cn3)ccc2O1 | inactive |
| c1cn(-c2ccc(-n3ccnc3)nn2)cn1 | inactive |
| C[C@@H]1CN([C@@H](C)CO)C(=O)c2cc(C#CC3CC3)cnc2O[C@@H]1CN(C)S(=O)(=O)c1cccc(F)c1 | inactive |
| Cc1ccc(Oc2nnc(-c3cccs3)c3ccccc23)cc1 | inactive |
| Cc1sc(Nc2ccccc2)nc1-c1ccc(Cl)cc1 | active |
| C[C@@H]1CCCCO[C@@H](CN(C)S(=O)(=O)c2ccc(F)cc2)[C@@H](C)CN([C@@H](C)CO)C(=O)c2cc(NC(=O)Cc3ccccc3)ccc2O1 | active |
| COc1ccc(CN(C)C[C@H]2OCCCC[C@@H](C)Oc3ccc(NC(=O)CCC(F)(F)F)cc3C(=O)N([C@H](C)CO)C[C@H]2C)cc1 | inactive |
| CNC(=O)C[C@H]1CC[C@@H]2[C@H](COc3ccc(NC(=O)c4ccc(C(F)(F)F)cc4)cc3C(=O)N2C)O1 | inactive |
| NCCCC[C@H](NC(=O)[C@@H]1CCCN1C(=O)[C@@H]1CSSC[C@H](N)C(=O)N[C@@H](Cc2ccc(O)cc2)C(=O)N[C@@H](Cc2ccccc2)C(=O)N[C@@H](CCC(N)=O)C(=O)N[C@@H](CC(N)=O)C(=O)N1)C(=O)NCC(N)=O | inactive |
| CC(C)(C)c1cc(CN)n[nH]1 | inactive |
| C[C@H]1CCCCO[C@H](CN(C)CC2CCCCC2)[C@@H](C)CN([C@@H](C)CO)C(=O)c2cc(NC(=O)Cc3ccccc3)ccc2O1 | active |
| O=C1CCCNc2ccc(Cl)cc21 | inactive |
| Cc1noc(C)c1NC(=O)N(C)C[C@@H]1Oc2ccc(NC(=O)Cn3cnnn3)cc2C(=O)N([C@H](C)CO)C[C@@H]1C | inactive |
| C[C@@H]1CN([C@@H](C)CO)C(=O)c2cc(NC(=O)Nc3ccc(C(F)(F)F)cc3)ccc2O[C@@H](C)CCCCO[C@@H]1CN(C)Cc1ccc(C(F)(F)F)cc1 | inactive |
| COC(=O)[C@@H]1N2C(=O)[C@@H](N3C[C@](C)(OC)O[C@@H](Cc4ccccc4)[C@H]3/C=C/C3CC3)[C@H]2SC1(C)C | inactive |
| C[C@@H]1CCCCO[C@@H](CN(C)S(C)(=O)=O)[C@@H](C)CN([C@H](C)CO)C(=O)c2cc(NS(=O)(=O)c3cccs3)ccc2O1 | inactive |
| CCCNC(=O)N1C[C@]2(CN(C2)S(=O)(=O)c2cccc(c2)OC)c2c(n(c3cc(ccc23)OC)C)[C@@H]1CO | inactive |
| C[C@@H]1CN([C@@H](C)CO)C(=O)Cc2cc(NC(=O)CCCCCC(=O)Nc3ccccc3N)ccc2O[C@@H]1CN(C)CC1CCCCC1 | active |
| Cc1ccc(S(=O)(=O)c2c[nH]c(=O)[nH]2)cc1 | inactive |
